PubChem BioAssay AID588763 (NMMLSC, 2011)
Measured potencies and affinities stand elsewhere. The source made the active and inactive calls. How the calls were made is not given here.

Molecular target: Beta-2 adrenergic receptor (Homo sapiens) (UniProt P07550)
Assay: ADRB2 activation measured by internalization – cell-based, FAP fluorogen, flow cytometry, cherry pick 1, dose response (AID 588763)
Details: AM2.2-beta2AR cells, 90 min; series mostly up to 33 µM; activation (receptor internalization): at the top concentration

Chain of Beta-2 adrenergic receptor (Homo sapiens) (P07550 whole entry, looked up): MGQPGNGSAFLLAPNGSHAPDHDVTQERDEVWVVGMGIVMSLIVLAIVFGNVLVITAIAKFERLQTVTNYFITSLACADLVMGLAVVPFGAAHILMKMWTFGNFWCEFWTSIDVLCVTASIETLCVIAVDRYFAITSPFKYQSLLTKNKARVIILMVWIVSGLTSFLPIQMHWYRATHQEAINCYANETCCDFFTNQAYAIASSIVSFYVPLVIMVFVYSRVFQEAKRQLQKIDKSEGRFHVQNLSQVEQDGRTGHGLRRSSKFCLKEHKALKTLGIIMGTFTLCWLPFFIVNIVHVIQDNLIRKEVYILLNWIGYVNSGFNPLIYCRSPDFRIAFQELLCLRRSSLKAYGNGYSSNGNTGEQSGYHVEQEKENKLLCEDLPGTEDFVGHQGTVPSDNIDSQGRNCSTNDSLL

Activation (receptor internalization), inactive:
CCOC(=O)c1ccc(N=c2sc(C(=O)OC)cc(=O)n2-c2ccc(C(=O)OCC)cc2)cc1 35%, Cc1ccc(OCc2cc(C(=O)NCc3cc(F)ccc3C)no2)cn1 -17.5%, COc1cccc(-c2ccc(NC(=O)C3CCCN(Cc4ccccn4)C3)cc2)c1 (stereo not drawn) 11.9%, c1ccc(-c2nnc(SCc3nc4ccccc4[nH]3)n2Cc2ccco2)cc1 -6.19%, COc1ccc(-n2nc3c(N4CCC(C(=O)NCc5ccco5)CC4)nnc(C)c3c2C)cc1 11%, COC(=O)c1ccc(CNC(=O)c2cc(COc3cncc(Cl)c3)on2)cc1 4.05%, CCN(CC)S(=O)(=O)c1cc(C(=O)Nc2cc(Cl)ccc2N2CCN(C)CC2)ccc1Cl 24.4%, CC(C)c1nc2sc3c(NCc4ccccc4)ncnc3c2c2c1COC(C)(C)C2 13%, COc1ccccc1-c1cc(C(F)(F)F)nc(S(=O)(=O)CCCC(=O)N2CCOCC2)n1 38.6%, CC(=O)c1ccc(NC(=O)c2ccc3c(Cl)c4c(nc3c2)CCCC4)cc1 94.8%, CCc1ccc(CN(C)C(=O)c2cc(COc3cncc(Cl)c3)on2)cc1 -3.26%, O=C(COc1ccc(S(=O)(=O)N2CCOCC2)cc1)Nc1ccc2c(c1)OCCO2 5.84%, O=C1CN(S(=O)(=O)c2cccc(Cl)c2Cl)c2ccccc2N1 41.8%, Cc1ccc(NC(=O)c2cc(N3C(=O)C=CC3=O)ccc2N2CCOCC2)cc1 110%, Cc1cc(S(=O)(=O)N2CCCCC2)ccc1OCC(=O)Nc1ccccc1 2.64%, O=C(c1ccc(OC2CCN(Cc3ccccc3C(F)(F)F)CC2)cc1)N1CCCCC1 37.8%, COC(=O)c1ccccc1NC(=O)Cn1nnc(-c2ccc(OC)cc2)n1 -4.84%, O=C(COc1ccc(S(=O)(=O)N2CCOCC2)cc1)Nc1ccc(Br)cc1 -5.92%, O=C(Nc1cccc(-c2nc3cccnc3s2)c1)C1c2ccccc2Oc2ccccc21 87.7%, Cc1ccccc1OCc1nc(-c2ccc(NC(=O)c3ccc4c(c3)OCO4)cc2)no1 2.95%, CCOc1cc(/C=C2\CN(C)C/C(=C\c3ccc(O)c(OCC)c3)C2=O)ccc1O 72.9%, COC(=O)c1ccccc1NC(=O)COc1ccc(S(=O)(=O)N2CCCC2)cc1C 6.72%, CC(NCc1ccc(OCc2ccc(Cl)cc2)cc1)C(O)c1ccccc1 (stereo not drawn) 66.1%, COc1cccc(OC)c1C(=O)Nc1ccc(NC(=O)c2ccco2)cc1 -20%, COc1ccc(Cl)c(NC(=O)Cn2nnc(-c3ccccc3N)n2)c1 7.97%, COc1ccc(C(=O)Nc2nc3cc4c(cc3s2)OCCO4)c(OC)c1 61.6%, COc1ccc(CCNCC(O)c2ccccc2)cc1 (stereo not drawn) -0.216%, COCc1ccc(CN2CCCC(C(=O)Nc3ccc(-c4cccc(OC)c4)cc3)C2)o1 (stereo not drawn) 24.9%, CC1=NN(C(N)=S)C(=O)C1N=Nc1ccc(F)cc1 (stereo not drawn) -24%, C=CCn1c(CCNC(=O)c2cccs2)nnc1SCC(=O)Nc1cccc(Cl)c1C 81.8%, CCCOc1ccc(-c2nnn(CC(=O)Nc3cccc(C(=O)OC)c3)n2)cc1 -10.7%, Cc1ccc(OCc2cc(C(=O)NC3CCc4ccccc43)no2)cn1 (stereo not drawn) -23%, O=C(Cn1nnc(-c2ccccc2)n1)Nc1ccccc1N1CCOCC1 -11.5%
